# From PubChem
# sPLA2-III inh: human group III sPLA2 inhibitors, primary screen, biochemical, QFRET, BODIPY PC-A2 liposome substrate; QFRET BODIPY PC-A2 liposome hydrolysis, fluorescence; inhibition, % at 12.2 µM; 370,000 compounds, 0.56% hits; AID 743126, 2013;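 active means inhibition above mean plus 3 SD of compounds lying within the high and low control bounds, cut at about 19% in these data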;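 further: 0% = median of test compound wells and 100% = no enzyme DMSO wells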
# UBC13 inh: UBC13 polyubiquitin chain formation inhibitors, primary screen, biochemical, TR-FRET, uHTS; Ubiquitin-conjugating enzyme E2 N (Homo sapiens), P61088; inhibition, % at 20 µM; 330,000 compounds, 0.47% hits; AID 485273, 2010; in the data active means inhibition above about 45%, passing the limit was not always enough
# Target sequence (P61088 whole entry, looked up): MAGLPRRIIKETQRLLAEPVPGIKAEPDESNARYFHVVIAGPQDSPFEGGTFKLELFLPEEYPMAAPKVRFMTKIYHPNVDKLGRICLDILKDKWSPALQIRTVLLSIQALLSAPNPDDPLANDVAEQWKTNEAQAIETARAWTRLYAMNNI
# SUMO HTRF inh: inhibitors of in vitro SUMOylation cascade, primary screen, biochemical, HTRF, uHTS | HTRF SUMOylation assay, SAE1/SAE2 + UBC9 | 290,000 compounds, 0.36% hits | SUMO-conjugating enzyme UBC9 (Homo sapiens), P63279 | inhibition, % at 35 µM | AID 2006, 2009; in the data active means inhibition above about 50%, passing the limit was not always enough
# Target sequence (P63279 whole entry, looked up): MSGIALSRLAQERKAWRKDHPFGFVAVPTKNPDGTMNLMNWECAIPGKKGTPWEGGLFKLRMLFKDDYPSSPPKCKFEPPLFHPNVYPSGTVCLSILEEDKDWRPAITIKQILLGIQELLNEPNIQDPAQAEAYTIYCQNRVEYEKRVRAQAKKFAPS
# NR3A LBD binder: binders of NR3A ligand-binding domain, primary screen, biophysical, differential scanning fluorimetry, uHTS. NR3A LBD differential scanning fluorimetry, Tm shift; 0% = protein alone, 100% = glycine-bound protein. Glutamate receptor ionotropic, NMDA 3A (GRIN3A) ligand-binding domain. 340,000 compounds, 2.5% hits. Tm shift relative to glycine control, % at 25 µM;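 active means melting temperature shift of at least 10% of the positive control shift, at one fixed dose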
# Active calls of the source: *; ? = inconclusive; · = no result shown. Rows were chosen to be rich in hits. Some 3.3% of all compounds tested hit in one or more screens of this group.
SMILES,sPLA2-III inh,UBC13 inh,SUMO HTRF inh,NR3A LBD binder
COC(=O)[C@]12C[C@H](CC(=O)NCC34CC5CC(CC(C5)C3)C4)C(=O)N(Cc3ccco3)C1=C[C@H](COCc1ccccc1)O[C@@H]2C,-15,·,·,·
O=[N+]([O-])c1cccc(-c2cc3ccccc3[nH]2)c1,-6,8,10,34*
COc1ccc(C)cc1Nc1n[n+](-c2ccccc2)c(-c2ccc(SC)cc2)s1,2,20,4,27*
COCCNC(=O)C1CCCN(Cc2ccccc2)CC1 (configuration not stated),12,·,·,·
COCc1cc(/C=N\NC(=O)c2ccc(Cl)cc2)ccc1OC,-2,-1,14,11*
O=C(NCCc1ccccc1)OCc1cn(-c2ccccc2Cl)nn1,2,·,·,·
Cc1cc(C(=O)CN2C(=O)NC3(CCCc4sccc43)C2=O)c(C)n1-c1ccccc1 (configuration not stated),3,3,0,15*
COC(=O)[C@]12C[C@H](CC(=O)NCc3cccs3)C(=O)N(Cc3cccc4ccccc34)C1=C[C@H](COCc1ccccc1)O[C@@H]2C,-17,·,·,·
COc1cccc(CNS(=O)(=O)c2cc3c(cc2Br)CC(C)N3C(C)=O)c1 (configuration not stated),1,·,·,·
C#CCn1c(=NC(=O)c2ccc(S(=O)(=O)N3CCCc4ccccc43)cc2)sc2cc(S(N)(=O)=O)ccc21,16,-17,8,19*
N#Cc1ccsc1NC(=O)C1CCN(S(=O)(=O)c2cccs2)CC1,1,10,·,0
N#CCCn1cc(C(=O)Nc2ccc([N+](=O)[O-])cc2)c(-c2cc3ccccc3o2)n1,-5,12,-7,14*
COc1ccc(C2Nc3cccc4cccc(c34)N2)cc1,-5,-26,18,-8
Cc1ccc(NCCC(=O)c2cccs2)cc1,4,0,18,13*
CCc1[nH]c(=O)c(C#N)c2c1CSC(C)(C)C2,·,-6,10,13*
Cc1ccc(C(=O)Nc2cccc([N+](=O)[O-])c2)cc1S(=O)(=O)Nc1ccc(NC(=O)c2ccccc2)cc1,-61,-8,10,36*
O=C(CN1CCN(C(=O)CCC(=O)N2CCC(c3ccccc3)=N2)CC1)Nc1ccc(F)cc1,7,-7,·,18*
COc1ccc(-c2cc(C(F)(F)F)n3ncc(C(=O)NCc4ccco4)c3n2)cc1,6,-6,64*,-11
CCOC(=O)c1cnc2ccc(OCC)cc2c1NCc1ccccc1,-8,-6,-8,15*
CCCSc1nc2sc3c(c2c(=O)[nH]1)CCN(Cc1ccccc1)C3,·,-7,15,-4
CCOc1cc(C(=S)N2CCOCC2)ccc1OS(=O)(=O)c1ccccc1,7,-8,29,11*
Cc1ccnc(NC(c2ccccc2)c2ccc3cccnc3c2O)c1 (configuration not stated),16,·,·,148*
CC(C)CNC(=O)OCc1cn(Cc2ccccc2)nn1,2,·,·,·
CCOc1ccc(/C=N/NC(=O)Cc2csc(Nc3cccc(C(F)(F)F)c3)n2)c(OCC)c1,-27,-4,-40,10*
O=C(NCCc1c[nH]c2ccccc12)C(=O)c1c[nH]c2ccccc12,-79,9,-5,25*
SMILES,sPLA2-III inh,UBC13 inh,SUMO HTRF inh,NR3A LBD binder
Cc1ccc(C)c(NC(=O)C2CCCN2S(=O)(=O)c2cccnc2)c1 (configuration not stated),-1,·,·,·
CC(C)C[C@H]1CNC(=S)N1C[C@H]1CCCN1C[C@H](Cc1ccc(O)cc1)N1C[C@H](Cc2ccc(O)cc2)N(CCc2ccccc2)C1=S,-20,·,·,·
O=c1c2oc3ccccc3c2[nH]c(=S)n1-c1ccccc1,17,?,-4,0
O=C(O)c1ccccc1C(=O)Nc1ccc(S(=O)(=O)Nc2ccc(F)cc2)cc1,4,-6,10,10*
Cc1cccc(-c2cnn(-c3ccccc3)c2N)c1,12,-1,10,0
COC(=O)C1CN(CC(C)C)CCS(=O)(=O)N1Cc1ccc(C(F)(F)F)cc1 (configuration not stated),5,·,·,·
COc1ccc(/C=C/S(=O)(=O)NCc2ccccc2)c(CNC(=O)OC(C)(C)C)c1,0,·,·,·
Cc1sc2ncnc(N3CCC(C(=O)Nc4ccc(Cl)c(Cl)c4)CC3)c2c1C,7,19,·,11*
CC(=O)Nc1ccc(S(=O)(=O)Nc2cccc(-c3nc4cc(C)ccc4o3)c2)cc1,-6,3,·,16*
NS(=O)(=O)c1ccc(NC(=O)/C=C/c2ccc3c(c2)OCO3)cc1,-10,7,23,12*
C[C@H]1Cn2nnc(-c3ccccc3)c2Cn2c3ccccc3c(=O)n21,3,·,·,·
COc1cc(S(=O)(=O)Nc2ccc(C)cc2)ccc1N=Cc1c(C)c(C#N)c(=O)n(C)c1O,-1,-8,28,2
O=C1/C(=C/c2ccc(O)c(O)c2)Oc2cc(O)ccc21,-16,-55,14,15*
COc1ccc(NC(=O)Nc2ccc(OC)cc2)cc1,1,-6,15,13*
Cn1c(O)c(/C=C2\C=NN=C2c2ccccc2)sc1=S,-14,-2,10,4
c1ccc(N=NC2=NN(c3ccccc3)CS2)cc1,30*,·,·,·
O=C(Cc1ccccc1F)N1CCC(n2nnc3ncccc32)CC1,14,·,·,·
CCCNC(=O)c1ccc(CN2CCc3ccccc3C2)cc1,5,-6,15,-10
COc1cc([N+](=O)[O-])cc(/C=C2/SC(=S)N(Cc3ccccc3)C2=O)c1O,-10,·,46,5
Nc1ncnc2c1ncn2[C@@H]1O[C@H](CNC(=O)[C@H]2CCC(=O)N2)[C@@H](O)[C@H]1O,13,·,·,1
Oc1ccc(/C=N/Nc2nc(-c3ccc(Cl)cc3)cc(C(F)(F)F)n2)cc1,-15,-2,-23,32*
Cc1ccc(C(=O)Nc2nc(-c3ccccn3)cs2)o1,7,-24,-12,8
CC(=O)Nc1ccc(NC(=O)COc2ccc([N+](=O)[O-])cc2)cc1,6,0,15,0
COC(=O)C1CN(Cc2ccccc2)CCS(=O)(=O)N1Cc1ccc(OC)cc1 (configuration not stated),0,·,·,·
N#CCC(CNc1ncc(C(F)(F)F)cc1Cl)OC(=O)c1ccc(Cl)cc1 (configuration not stated),0,4,-22,11*
SMILES,sPLA2-III inh,UBC13 inh,SUMO HTRF inh,NR3A LBD binder
CCOC(=O)C(=O)Nc1nnc(SCc2ccc(F)cc2)s1,1,-5,1,22*
O=C(CSc1nc2ccccc2c(=O)n1Cc1ccco1)NCc1ccco1,0,11,10,0
COc1cccc(-c2cc(N)nn2C(=O)Nc2ccc(Cl)cc2)c1,-3,12,3,27*
Cc1cc(C)c(-c2cc(NC(=O)COC(=O)c3ccc(NC(=O)CC#N)cc3)n(-c3ccccc3)n2)cc1C,-38,-13,·,27*
CC(C)N1CCCCC(NC(=O)c2cccc(C(F)(F)F)c2)C1=O (configuration not stated),6,·,·,·
CCOc1ccc(S(=O)(=O)NCCC(=O)NCCOc2ccccc2)cc1,5,6,·,65*
COc1ccc(CCN(Cc2cccs2)S(=O)(=O)c2ccc(C)s2)cc1OC,-5,·,·,·
Cc1sc(NC(=O)Nc2ccccc2)c(C(N)=O)c1C,3,26,1,13*
NC1=NC(=Nc2cccc(S(N)(=O)=O)c2)c2ccccc21,-3,-6,20,0
Cc1nc(C)c(CCNC(=O)c2ccc(C(F)(F)F)cc2)s1,2,9,-9,16*
